The source made the active and inactive calls.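 How the source made its calls, unless noted: active means NADPH fluorescence slope more negative than the mean of all samples by about 3 SD, 99.7% confidence; inactive means the rest.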

Assay [1] is described as follows: inhibitors of TNFa-induced NFkB p65 translocation, primary screen, imaging, HUVEC, MLSMR starter and 10KST1 sets (AID 438;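 active means inhibition above 20% together with a positive visual image hit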;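 further: compound added about 3h40 before a 20 min TNFalpha stimulation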;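 on inhibition: signal is the nuclear over cytoplasmic p65 intensity ratio per well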). As to conditions: HUVEC TNFa-induced p65 nuclear translocation; cell count: measured here: nuclei count (cytotoxicity indicator), at 2.08 µM; inhibition: at 2 µM, stronger effect = higher value, 0% TNFa-plus-vehicle, 100% no-TNFa wells.
The nature of assay [2]: inhibitors of mutant huntingtin aggregation, primary screen, imaging, exon1htt(103Q)mCFP cells, high-content imaging (AID 483;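 active means visual image review flags a hit and inhibition of aggregation exceeds 20%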;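 further: compound exposure lasted 3 days before fixation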;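 on nuclei count: percent of the per-plate median nuclei count of sample wells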). The note with it: exon1htt(103Q)mCFP cell line, aggregate imaging, at 2 µM; inhibition of aggregation: stronger effect = higher value; nuclei count: measured here: cell count, toxicity.
Assay [3] is described as follows: inhibitors of E-selectin induction by TNFa, primary screen, imaging, HUVEC, immunofluorescence, MLSMR starter and 10KST1 sets (AID 487;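 active means visually confirmed hit in the image check and inhibition above 20%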;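 on inhibition: signal is fraction of cell area covered by stained E-selectin grains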;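 on nuclei count: 100% = median nuclei count of all wells on the same plate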). The note with it: HUVEC TNFalpha-induced E-selectin immunofluorescence imaging, at 2 µM; inhibition: stronger effect = higher value; nuclei count: measured here: cell number, toxicity.
Assay [4] addresses Voltage-gated potassium channel subunit beta-2 (Rattus norvegicus) (UniProt P62483). As to the kind of experiment: KvBeta enzyme negative modulators, primary screen, biochemical, NADPH fluorescence (AID 622;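 active means fluorescence slope higher than the sample average by over 3 SD, cut at about -0.22 in these data, passing the limit was not always enough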;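 further: slope of raw intensity against log time taken from 70 to 1610 s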). As to conditions: recombinant KvBeta, 4-cyanobenzaldehyde reduction, at 10 µM, stronger effect = higher value.
The target is the same in assay [5]. Description: KvBeta positive modulators, primary screen, biochemical, NADPH fluorescence (AID 623).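 Further: fluorescence intensity change per second fitted from 20 to 320 s.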 As to conditions: Recombinant KvBeta, NADPH fluorescence decrease slope, 10 min; at 10 µM; stronger effect = lower value.
In assay [6] the target is Alpha-2C adrenergic receptor (Homo sapiens) (UniProt P18825). As to the kind of experiment: modulators of alpha2C/GIRK thallium flux, primary screen, cell-based, HEK293 alpha2C/GIRK1/2 (AID 624;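 active means fluorescence slope after compound addition differing from the mean of all screened samples at 99.7% confidence, in either direction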;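 further: slope of fluorescence ratio to pre-addition baseline per second over 15 to 24 s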). The note with it: thallium flux BTC fluorescence, at 10 µM, actives lie on both sides.
Assay [7] is described as follows: inhibitors of Sendai virus-induced IRF3 signaling, primary screen, TLR/RLR signaling modifier project, cell-based, Sendai virus stimulus, luciferase, 10K MLSCN set (AID 602276;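 active means inhibition at or above 50% at 10 µM; inactive means inhibition below 50%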;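 further: firefly luciferase from ISG56 promoter only with Renilla not read in this screen; 0% = Sendai virus plus DMSO and 100% = medium plus DMSO without virus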). As to conditions: HEK293 RL24 IRF3 luciferase reporter, at 10 µM, stronger effect = higher value.
Assay [8] is described as follows: inhibitors of poly I:C-induced TLR3 signaling, primary screen, cell-based, poly I:C stimulus, luciferase, 10K MLSCN set (AID 602277;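 active means inhibition of the reporter signal at or above 50%; inactive means inhibition below 50%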). As to conditions: HEK293-TLR3 RL24 IRF3 luciferase reporter, at 10 µM, stronger effect = higher value. On the technique in general: A reporter such as luciferase makes a cellular process visible.

Voltage-gated potassium channel subunit beta-2 (Rattus norvegicus), sequence (P62483 whole entry, looked up): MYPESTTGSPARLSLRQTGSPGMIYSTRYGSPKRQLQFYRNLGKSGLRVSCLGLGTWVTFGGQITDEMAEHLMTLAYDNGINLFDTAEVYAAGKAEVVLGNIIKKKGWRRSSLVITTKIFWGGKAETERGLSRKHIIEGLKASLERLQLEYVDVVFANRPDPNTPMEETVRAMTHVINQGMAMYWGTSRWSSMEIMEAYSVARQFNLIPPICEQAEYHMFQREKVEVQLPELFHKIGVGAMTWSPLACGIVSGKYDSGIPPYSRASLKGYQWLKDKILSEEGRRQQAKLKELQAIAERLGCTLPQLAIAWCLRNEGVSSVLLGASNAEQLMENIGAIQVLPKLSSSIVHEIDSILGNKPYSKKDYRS
Alpha-2C adrenergic receptor (Homo sapiens), sequence (P18825 whole entry, looked up): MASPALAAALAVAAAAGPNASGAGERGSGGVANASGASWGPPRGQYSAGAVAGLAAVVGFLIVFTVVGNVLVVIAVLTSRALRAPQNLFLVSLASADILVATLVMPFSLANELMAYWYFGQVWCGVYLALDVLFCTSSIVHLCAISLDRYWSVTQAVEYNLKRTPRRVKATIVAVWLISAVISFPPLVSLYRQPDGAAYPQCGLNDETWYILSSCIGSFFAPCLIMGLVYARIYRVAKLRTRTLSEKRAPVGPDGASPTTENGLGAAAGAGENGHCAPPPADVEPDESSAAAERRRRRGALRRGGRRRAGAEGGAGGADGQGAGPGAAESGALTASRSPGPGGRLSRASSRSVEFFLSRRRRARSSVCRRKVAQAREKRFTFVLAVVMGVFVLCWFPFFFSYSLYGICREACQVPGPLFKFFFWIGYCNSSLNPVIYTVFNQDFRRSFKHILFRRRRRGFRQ

For the compound `CCC(C)NC(=O)C1c2cc(OC)c(OC)cc2C(=O)N(C)C1c1ccc(OC)cc1` (centres undefined), in assay [1], the cell count came to 455. Further, the inhibition was -0.3% (inactive) in assay [1], 43.7% (inactive) in assay [3], -0.973% (inactive) in assay [7] and 2.51% (inactive) in assay [8]. Also, in assay [2], the inhibition of aggregation is 7.3% (inactive). The nuclei count in assay [2] amounted to 100%; in assay [3], 52.6%. The fluorescence slope in assay [4] was -0.539 (inactive). For the same compound, in assay [5], the NADPH fluorescence slope was -8.1e-06 (inactive). The slope in assay [6] is 0.00537 (inactive).

`Cc1nc(NC(=O)C23CCC(C)(C(=O)O2)C3(C)C)sc1C` (centres undefined): the cell count in assay [1] came out at 595. Moreover, the inhibition in assay [1] is -13.1% (inactive); in assay [3] it was -22.1% (inactive); in assay [7] it was 12.9% (inactive); in assay [8], 29.5% (inactive). In assay [2], the inhibition of aggregation was 15.4% (inactive). Moreover, the nuclei count in assay [2] was 105%; in assay [3], 106%. In assay [4], the fluorescence slope was -0.462 (inactive). The NADPH fluorescence slope in assay [5] is 8.7e-06 (inactive). Besides, the slope in assay [6] was 0.00641 (inactive).

Take `Cc1cccc(N2CCN(C(=O)c3cc4ccccc4oc3=O)CC2)c1C`: the cell count in assay [1] came out at 712. For the same compound, the inhibition in assay [1] was -2.8% (inactive); in assay [3] it was -22.9% (inactive); in assay [7] it was -10.3% (inactive); in assay [8] it was -10.8% (inactive). The inhibition of aggregation in assay [2] is -28.9% (inactive). In addition, the figures for the nuclei count in assay [2] and in assay [3] were 93.7% and 117%, respectively. The fluorescence slope in assay [4] was -0.565 (inactive). The NADPH fluorescence slope in assay [5] is -2.1e-05 (inactive). Further, the slope in assay [6] was 0.00624 (inactive).

For `Cn1c(=O)c2nc(Cl)n(Cc3ccc(Cl)cc3Cl)c2n(C)c1=O`, the cell count in assay [1] came out at 719. The inhibition was -22.4% (inactive) in assay [1], -7.8% (inactive) in assay [3], 21.4% (inactive) in assay [7] and 23.2% (inactive) in assay [8]. Further, the inhibition of aggregation in assay [2] was 11.5% (inactive). Further, the nuclei count is 89.6% in assay [2] and 110% in assay [3]. In assay [4], the fluorescence slope is -0.514 (inactive). Further, the NADPH fluorescence slope in assay [5] is -4.5e-05 (inactive). Besides, the slope in assay [6] is 0.00452 (inactive).

Turning to `O=C(CCS(=O)(=O)c1cc(Br)cc2c1N(C(=O)C1CC1)CC2)NCC1CCCO1` (centres undefined), the cell count in assay [1] was 415. Besides, the inhibition in assay [1] was -0.6% (inactive); in assay [3], -15.8% (inactive); in assay [7], 12.5% (inactive); in assay [8], -10.9% (inactive). The inhibition of aggregation in assay [2] was -16.1% (inactive). The nuclei count in assay [2] worked out at 105%; in assay [3], 85.8%. The fluorescence slope in assay [4] was -0.314 (inactive). For the same compound, the NADPH fluorescence slope in assay [5] was -1.2e-05 (inactive). Further, in assay [6], the slope is 0.00703 (inactive).

Consider `CCOC(=O)C1=C(O)CCn2c1nc1ccccc12`, for which the cell count in assay [1] stood at 376. Moreover, the inhibition is 2% (inactive) in assay [1], -214% (inactive) in assay [3], 9.43% (inactive) in assay [7] and -0.0537% (inactive) in assay [8]. Also, in assay [2], the inhibition of aggregation is 14.2% (inactive). The nuclei count in assay [2] is 56.5%; in assay [3], 98.6%. Further, the fluorescence slope in assay [4] was -0.504 (inactive). Besides, in assay [5], the NADPH fluorescence slope was -0.000164 (inactive). Further, the slope in assay [6] was 0.005 (inactive).

As to `CCOC(=O)c1ccc2[nH]c3c(c2c1)CN(C)CC3`, the cell count in assay [1] amounted to 686. Further, the inhibition in assay [1] was -1.3% (inactive); in assay [3], -29.4% (inactive); in assay [7] it was 5.79% (inactive); in assay [8] it was 21.3% (inactive). The inhibition of aggregation in assay [2] is 28.7% (inactive). Further, the nuclei count in assay [2] was 73.1%; in assay [3], 114%. Moreover, the fluorescence slope in assay [4] was -0.543 (inactive). Moreover, the NADPH fluorescence slope in assay [5] was -5.6e-05 (inactive). Moreover, the slope in assay [6] is 0.00602 (inactive).

`C=COC(=O)CSc1snc(SCC(=O)OC)c1C#N`: the cell count in assay [1] was 300. For the same compound, the inhibition in assay [1] is -6.3% (inactive); in assay [3] it was -31.9% (inactive); in assay [7], 15.5% (inactive); in assay [8], 18.4% (inactive). In addition, the inhibition of aggregation in assay [2] is 11.1% (inactive). The nuclei count in assay [2] was determined as 102%; in assay [3] it was 88.9%. Moreover, the fluorescence slope in assay [4] was -0.581 (inactive). Moreover, the NADPH fluorescence slope in assay [5] was -4.2e-06 (inactive). Moreover, the slope in assay [6] is 0.00524 (inactive).

In the case of `CC(NC(=O)COc1ccc(Br)cc1)C(=O)O` (centres undefined), in assay [1], the cell count is 434. In addition, the inhibition in assay [1] is 6% (inactive); in assay [3], -149% (inactive); in assay [7] it was 10.1% (inactive); in assay [8], 24.7% (inactive). For the same compound, the inhibition of aggregation in assay [2] is 4.7% (inactive). Moreover, the nuclei count came out at 100% in assay [2] and 136% in assay [3]. For the same compound, the fluorescence slope in assay [4] is -0.439 (inactive). The NADPH fluorescence slope in assay [5] was -1.3e-05 (inactive). In assay [6], the slope was 0.00364 (inactive).

With `Cc1nnc2n(-c3ccc(Cl)cc3)c(=O)c3c4c(sc3n12)CN(C)CC4`, in assay [1], the cell count turned out to be 386. For the same compound, the inhibition in assay [1] was -5.7% (inactive); in assay [3] it was 22% (inactive); in assay [7], -17.3% (inactive); in assay [8], -5.51% (inactive). The inhibition of aggregation in assay [2] was 8.9% (inactive). In addition, the nuclei count in assay [2] turned out to be 93.3%; in assay [3] it was 89.5%. Further, the fluorescence slope in assay [4] is -0.477 (inactive). Besides, in assay [5], the NADPH fluorescence slope was -0.000149 (inactive). The slope in assay [6] is 0.00624 (inactive).

Regarding `CN1CCc2nc(SCCOc3ccccc3)c(C#N)cc2C1`, the cell count in assay [1] came to 319. The inhibition in assay [1] was -4% (inactive); in assay [3] it was -44.8% (inactive); in assay [7], -2.8% (inactive); in assay [8] it was 2.79% (inactive). Besides, in assay [2], the inhibition of aggregation was 0% (inactive). In addition, the results for the nuclei count in assay [2] and in assay [3] were 93.7% and 114%, respectively. For the same compound, the fluorescence slope in assay [4] is -0.346 (inactive). Also, in assay [5], the NADPH fluorescence slope is -9.3e-07 (inactive). Further, the slope in assay [6] is 0.00342 (inactive).

With `Nc1nc(-c2ccc(Cl)cc2)nn1C(=O)c1cccnc1`, the cell count in assay [1] was determined as 293. The inhibition was 4.2% (inactive) in assay [1], 40.8% (inactive) in assay [3], -0.966% (inactive) in assay [7] and -2.82% (inactive) in assay [8]. Besides, the inhibition of aggregation in assay [2] was -4.2% (inactive). Besides, the nuclei count in assay [2] worked out at 96.8%; in assay [3], 105%. Also, the fluorescence slope in assay [4] was -0.397 (inactive). The NADPH fluorescence slope in assay [5] was 6.7e-06 (inactive). The slope in assay [6] is 0.00507 (inactive).

With `C=CCSC1=C(C#N)C(c2ccccc2OCC)CC(=O)N1` (centres undefined), the cell count in assay [1] turned out to be 328. The inhibition was -4.1% (inactive) in assay [1], 12.5% (inactive) in assay [3], 6.62% (inactive) in assay [7] and 24.6% (inactive) in assay [8]. For the same compound, the inhibition of aggregation in assay [2] is 12.8% (inactive). The nuclei count in assay [2] was 99%; in assay [3], 105%. For the same compound, the fluorescence slope in assay [4] was -0.306 (inactive). For the same compound, the NADPH fluorescence slope in assay [5] was 1.7e-05 (inactive). The slope in assay [6] was 0.00314 (inactive).

As to `Cc1ccc2oc(-c3ccccc3C(=O)O)cc(=O)c2c1`, in assay [1], the cell count is 363. The inhibition was 10.8% (inactive) in assay [1], -59.4% (inactive) in assay [3], 12.1% (inactive) in assay [7] and 5.36% (inactive) in assay [8]. Besides, the inhibition of aggregation in assay [2] was 2.4% (inactive). In addition, the nuclei count was found to be 107% in assay [2] and 125% in assay [3]. In assay [4], the fluorescence slope was -0.627 (inactive). Besides, the NADPH fluorescence slope in assay [5] was -1.2e-05 (inactive). Further, the slope in assay [6] was 0.00399 (inactive).

Usually inhibition stands for the relative decrease from the control value, in per cent.

Source of the values: PubChem BioAssay.
